About 2,000 (36%) of roughly 5,500 compounds were called active. Not shown: some 18% with an inconclusive outcome. No stated cut-off is given here; in the data, active means normalized growth mostly below about 0.91 (no sharp cut-off); inconclusive means no clear call, values can overlap the other calls; inactive means mostly above about 0.92. This is one part of the list.
Test: chemical genetic growth profiling, strain panel (AID 1159580);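 further: tested at 20 µM; growth read once vehicle control cultures reached saturation at 30 °C; 1 = growth at the plate median or of vehicle wells; lower values mean less growth of the strain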
Settings: S. cerevisiae deletion strains, growth OD

Measured: normalized growth

CCC(C)[C@H]1O[C@]2(CC[C@@H]1C)C[C@@H]1C[C@@H](C/C=C(\C)[C@@H](OC3C[C@H](OC)C(O[C@H]4C[C@H](OC)[C@@H](O)[C@H](C)O4)[C@H](C)O3)[C@@H](C)/C=C/C=C3\CO[C@@H]4[C@H](O)C(C)=C[C@@H](C(=O)O1)[C@]34O)O2 (stereo partly drawn)
inactive: locus YHR030C, strain SLT2, hits give low values 0.995 | locus YHR079C, strain IRE1, hits give low values 0.992 | locus YJL095W, strain BCK1, hits give low values 0.964 | locus YJR066W, strain TOR1, hits give low values 0.941 | locus YLR113W, strain HOG1, hits give low values 0.993 | locus YNL183C, strain NPR1, hits give low values 0.948 | locus YOR231W, strain MKK1, hits give low values 1 | locus YPL256C, strain CLN2, hits give low values 0.94

Reference: PubChem BioAssay AID1159580 (chemical genetic matrix, 2015)
